Screening results: PubChem BioAssay, several laboratories
Only some compounds are listed: those with a hit (about 2.6% of all), similar ones and a draw of the others.
eIF4H inh: inhibitors of RNA binding by human eIF4H | Q15056 | eIF4H fluorescence polarization binding assay | inhibition, % at 35 µM | 0.94% of 290,000 active | AID 2012;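 also: calls also rest on retests at 20 µM and on dose response follow-up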
PABP1 MLLE inh: inhibitors of microRNA-mediated deadenylation, human PABP1 MLLE binding | inhibition, % at 20 µM | 0.36% of 360,000 active | AID 588489 | GST-MLLE / FITC-PAM2 fluorescence polarization; in the data active = inhibition above about 35%, passing the limit was not always enough;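 also: plate controls were DMSO wells with GST-MLLE for no effect and wells lacking GST-MLLE protein for full effect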
ABCB6 inh 2: inhibitors of human ABC transporter ABCB6. K562-ABCB6 porphyrin accumulation, flow cytometry, 1 h; stronger effect = lower value. 0.19% of 360,000 active. Q9NP58. fluorescence ratio to DMSO, % at 10 µM;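 active = fluorescence ratio to DMSO below 75%, the collection mean minus 3 SD; inconclusive = too few cells collected in the well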;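 also: signal is porphyrin accumulated inside mitochondria; 100% equals median channel fluorescence of DMSO control wells; lower ratio means ABCB6 inhibition with less porphyrin fluorescence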
PABP polyA inh: blocks human PABP binding to poly(A) RNA; 1% of 290,000 active; AID 2014; calls only at 35 µM; fluorescence polarization;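 also: calls also rest on retests at 20 µM and on dose response follow-up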
PHOSPHO1 inh: PHOSPHO1 (human) inhibition; Q8TCT1; recombinant PHOSPHO1, absorbance phosphatase assay; inhibition, % at 13.3 µM; 1.1% of 290,000 active; AID 1565; in the data active = inhibition above about 60%
Target sequence (Q8TCT1 whole entry, looked up): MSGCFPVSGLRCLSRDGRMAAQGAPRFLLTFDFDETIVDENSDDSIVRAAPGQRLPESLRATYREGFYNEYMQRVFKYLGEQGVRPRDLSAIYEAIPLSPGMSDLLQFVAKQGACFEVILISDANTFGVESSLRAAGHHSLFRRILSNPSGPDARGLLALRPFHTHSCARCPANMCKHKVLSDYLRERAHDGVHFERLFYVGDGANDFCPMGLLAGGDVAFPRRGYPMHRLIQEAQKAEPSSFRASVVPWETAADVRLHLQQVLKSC
AI-2 QS mod: Vibrio harveyi AI-2 quorum sensing modulation; Vibrio harveyi JMH597 AI-2 luminescence/OD600 ratio, 9 h; stronger effect = lower value; strain lacks LuxN and CqsS sensors; 0 = neutral-control median; activity change, % at 7.5 µM; 0.4% of 300,000 active; in the data active = activity change below about -75%, passing the limit was not always enough; inconclusive = no clear call, values can overlap the other calls;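 also: luminescence divided by OD600 gain over 9 h not by final OD600 alone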
* marks the source's active call; other numbers are inactive results; i = inactive; u = inconclusive; x = no result shown; + = active, no number. Unless noted, no rule for the calls is given here.

SMILES	eIF4H inh	PABP1 MLLE inh	ABCB6 inh 2	PABP polyA inh	PHOSPHO1 inh	AI-2 QS mod
Cc1ccc(S(=O)(=O)c2ccc([N+](=O)[O-])o2)cc1	x	-0.3	50.0*	x	x	x
Cc1cc(C(=O)CSc2nc3ccccc3o2)c(C)n1C1CC1	88.1*	6.5	96.0	+	17.6	35.5
Fc1ccccc1CSc1nnc(-c2cccnc2)o1	-9.4	-6.5	100.0	i	51.6	-92.2*
NNC(=O)c1sccc1OCc1ccc(Cl)cc1	-10.5	-3.5	98.0	i	-3.6	22.1
CC(=O)Nc1ccc(SCC(=O)NC(=O)c2ccccc2Br)cc1	x	43.8*	95.0	x	x	x
CCCc1nnc(NC(=O)Cn2c(=O)oc3cc(Br)ccc32)s1	7.4	-90.6	103.0	i	99.8*	x
Cc1ccc(CNc2nc(N)c([N+](=O)[O-])c(Nc3cccc(F)c3)n2)cc1	-3.9	-4.3	101.0	i	24.1	6.6
Cc1cc(C(=O)O)ccc1-c1ccc(/C=C2\NC(=O)N(Cc3ccc(F)cc3)C2=O)o1	80.7*	-3.8	101.0	+	-20.8	40.7
CCC(C)NC(=O)c1nc2c(nnn2Cc2ccccc2Cl)c(=O)[nH]1 (centres undefined)	-0.4	5.2	98.0	i	17.9	x
CCCCCc1c(CC)ncn1CCc1ccccc1OC	x	x	94.0	x	x	x
Cc1nc(NC(=O)c2ccccc2)sc1-c1csc(NCCc2ccccc2)n1	29.1	-73.7	144.0	i	62.2*	8.2
COc1cc(C=C2CCCC(=Cc3ccc(OCC4CO4)c(OC)c3)C2=O)ccc1OCC1CO1 (centres undefined)	x	-67.4	103.0	x	x	x
COc1cc(F)ccc1-c1csc(C(C)(O)c2ccccc2)n1 (centres undefined)	x	-4.4	97.0	x	x	x
CCc1nc2c(OCC(=O)c3ccc(Cl)cc3Cl)cccn2c1N(C)C(=O)COc1ccccc1	x	-22.3	93.0	x	x	x
Cc1ccc2nc(-c3ccccc3)c(Cc3ccccc3C(F)(F)F)n2c1	x	10.3	103.0	x	x	x
O=C(N/N=C/c1ccc(Br)s1)c1c[nH]c2ccccc12	-6.5	-3.1	99.0	i	14.1	-77.5*
CN(C(=O)C1Cc2c(-c3ccc(Cl)cc3)ccnc2O1)c1ccccc1 (centres undefined)	x	10.7	99.0	x	x	x
O=C(COc1ccc2c(c1)oc(=O)c1ccccc12)NCCCN1CCOCC1	5.3	5.3	97.0	i	27.3	16.3
S=C(NCCCc1cnc[nH]1)NCCCN(Cc1ccc(Cl)cc1)c1ccc(Br)cn1	x	-30.8	101.0	x	x	x
COc1cc(NC(=O)Nc2nc(C(N)C3CCCCC3)cs2)cc(OC)c1OC (centres undefined)	x	-3.7	100.0	x	x	x
CCOC(=O)c1c(NC(=O)C(Sc2ccccc2)c2ccccc2)sc(C(=O)N(C)C)c1C (centres undefined)	+	16.2	94.0	+	-1.1	10.0
CCOc1ccc(/C=C/C(=O)Nc2ccccc2C(F)(F)F)cc1	+	2.0	97.0	+	-14.4	9.8
O=C(NC(c1ccccc1)c1ccsc1)C1CCN(Cc2ccc(Oc3ccccc3)cc2)CC1 (centres undefined)	x	10.9	99.0	x	x	x
CCCCNc1c(-c2ccc(F)cc2)nc2nc(C)cc(C)n12	x	x	103.0	x	x	x
COc1ccc(C)c2sc(=NC(=O)c3ccccc3)n(C)c12	-2.3	-8.6	94.0	i	14.1	6.2
SMILES	eIF4H inh	PABP1 MLLE inh	ABCB6 inh 2	PABP polyA inh	PHOSPHO1 inh	AI-2 QS mod
O=C(NNC(=S)NC(=O)c1ccccc1[N+](=O)[O-])c1ccccc1[N+](=O)[O-]	15.6	17.6	98.0	i	85.0*	2.8
CCCc1nc2c(=O)n(C)c(=O)nc-2n(C)n1	1.5	11.4	104.0	i	28.5	x
COc1ccccc1N1CCN(C(=O)CNC(=O)c2cn(-c3ccccc3OC)c(=O)c3ccccc23)CC1	-2.1	-2.3	93.0	i	28.0	21.6
CCCCCc1c(-c2ccc(Br)cc2)ncn1CCc1ccccc1OC	x	x	122.0	x	x	x
COc1ccc(C(=O)NCCn2cc(SCC(=O)NCC3CCCO3)c3ccccc32)cc1 (centres undefined)	-2.4	19.5	105.0	i	57.8	14.1
CCOc1cc(CNS(=O)(=O)c2ccc3c(c2)CC(=O)N3C)cc(OCC)c1OCC	1.5	22.6	95.0	i	64.9*	9.3
CSc1ccccc1NC(=O)C1(C)CCN1C(=O)Cc1ccc(-c2ccccc2)cc1 (centres undefined)	x	1.1	95.0	x	x	x
CCc1ccc2c(c1)NC(=O)C2(C)Cc1ccccc1OC (centres undefined)	x	5.8	97.0	x	x	x
O=C(N=Nc1c(O)[nH]c2ccc([N+](=O)[O-])cc12)c1ccccc1Cl	57.5	-17.5	96.0	+	55.2	12.0
COC(=O)C1C(=O)OC(C)(C)C1C(C)C(=O)c1ccc(C)cc1C (centres undefined)	-1.8	-2.1	92.0	i	60.0*	7.7
CCC1CC2(C)NC(=O)c3c(sc4c3CC(C)(C)OC4)N2C1=O (centres undefined)	-4.4	28.9	93.0	i	84.4*	5.4
Cc1cccn2c(=O)c3cc(S(=O)(=O)c4ccccc4)c(=N)n(Cc4ccc(F)cc4)c3nc12	7.2	11.8	97.0	i	27.9	15.0
NS(=O)(=O)c1ccc(N/N=C/c2ccc(O)cc2O)c([N+](=O)[O-])c1	11.8	14.0	96.0	i	-12.2	19.9
Cc1cccc(NC(=O)CN2C(=O)N/C(=C\c3ccc(-c4cccc(C(=O)O)c4)o3)C2=O)c1	79.2*	-0.6	95.0	+	36.8	22.9
Cc1ccc(Cc2c(-c3ccc(F)cc3)nc3c(Cl)cc(C(F)(F)F)cn23)cc1	x	14.0	95.0	x	x	x
COc1ccccc1N1CCN(C(=O)C(C)CS(=O)(=O)c2ccc3c(c2)NC(=O)CS3)CC1 (centres undefined)	56.3*	-8.7	95.0	i	37.5	18.1
N#Cc1nc(-c2ccc(Cl)cc2)oc1NCc1ccco1	-0.7	-7.6	94.0	i	-3.7	7.1
O=c1c2ccccc2c(C=Nc2ccccc2O)c(O)n1-c1nccs1	115.6	-66.9	93.0	+	-21.3	19.0
Cn1c2ccc(F)cc2c2nnc(SCCN3CCOCC3)nc21	7.2	37.4	98.0	i	1.0	11.8
Cc1cc(C)c(S(=O)(=O)NCc2ccc3c(c2)cc(C)n3C)c(C)c1	39.6	26.9	164.0	i	34.3	2.6
Nc1c(NCc2ccccc2F)c(=O)[nH]c(=O)n1Cc1ccccc1	50.6*	0.9	103.0	+	-20.1	10.1
CC(C)N1CCc2c(sc(NC(=O)c3ccc([N+](=O)[O-])o3)c2C(N)=O)C1	2.4	-2.6	98.0	i	27.6	-89.5*
O=C(NCc1cccnc1)c1cc(C2CCCCN2S(=O)(=O)c2cccs2)on1 (centres undefined)	x	7.5	82.0	x	x	x
